From the supplement of paper PMC10849652
About 7,900 targets were measured; listed, in parts, are those with a hit and a random draw of the rest. About 0.6% of all pairs of compound and target were hits. Unmarked numbers belong to inactive results.

Columns and labels:
Test in all cases: log2 fold change, soluble protein after heating vs DMSO (PISA); higher = thermal stabilisation; K562 cells, 10 uM, 30 min; active = over 0.2 and 3.5 SD of the protein, either way, in both replicates (recomputed)
[1] = compound: CC[C@@H]1C(=O)N(C)c2cnc(Nc3ccc(C(=O)NC4CCN(C)CC4)cc3OC)nc2N1C1CCCC1
Outline: (§1)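 Soluble protein was defined as the supernatant after 21,000xg for 90 min. It came from K562 cells at 2×10^6 cells/mL given 10 μM compound for 30 min, heated in aliquots for 3 min across 48°C-58°C, pooled, and extracted in PBS with 0.5% NP-40 at 4°C, and was quantified by TMTpro 16plex LC-MS/MS with equalised channel sums. Thermal stability against control samples, from duplicates, is reported as log2 fold change.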

volasertib = compound: CC[C@@H]1C(=O)N(C)c2cnc(Nc3ccc(C(=O)N[C@H]4CC[C@H](N5CCN(CC6CC6)CC5)CC4)cc3OC)nc2N1C(C)C [volasertib]
Outline: as §1

[2] = compound: CC[C@H](C)N1C=C(C2=C(C=C(C=C21)C3=CN=C(C=C3)N4CCNCC4)C(=O)NCC5=C(C=C(NC5=O)C)C)C
Outline: as §1

epoxomicin = compound: CC[C@H](C)[C@@H](C(=O)N[C@@H]([C@@H](C)O)C(=O)N[C@@H](CC(C)C)C(=O)[C@]1(CO1)C)NC(=O)[C@H]([C@@H](C)CC)N(C)C(=O)C [epoxomicin]
Outline: as §1

[3] = compound: CCn1c(C(=O)N(C2CC2)C2CC2)cc2c3c(ncn3C)c(Nc3cc(C)n(C)n3)nc21
Outline: as §1

[4] = compound: CCn1cc(-c2ccnc3[nH]c(-c4cccc(CN(C)C)c4)cc23)c(-c2ccc(NC(=O)N(C)C)cc2)n1
Outline: as §1

[5] = compound: CN(C)CC(=O)Nc1ccc2[nH]c(=O)c3ccccc3c2c1
Outline: as §1

rosiglitazone = compound: CN(CCOC1=CC=C(C=C1)C[C@H]2C(=O)NC(=O)S2)C3=CC=CC=N3 (racemic) [rosiglitazone]
Outline: as §1

[6] = compound: CN1C2=C(C3=C1C(=O)N(N=C3)CC4=CC(=CC=C4)N)SC(=C2)S(=O)C
Outline: as §1

[7] = compound: CN1CCC(CNc2ccc3ncc(-c4cccc(OC(F)(F)F)c4)n3n2)CC1
Outline: as §1

saracatinib = compound: CN1CCN(CCOc2cc(OC3CCOCC3)c3c(Nc4c(Cl)ccc5c4OCO5)ncnc3c2)CC1 [saracatinib]
Outline: as §1

sotrastaurin = compound: CN1CCN(c2nc(C3=C(c4c[nH]c5ccccc45)C(=O)NC3=O)c3ccccc3n2)CC1 [sotrastaurin]
Outline: as §1

alvocidib = compound: CN1CC[C@H](c2c(O)cc(O)c3c(=O)cc(-c4ccccc4Cl)oc23)[C@H](O)C1 [alvocidib]
Outline: as §1

Tubastatin A = compound: CN1CCc2c(c3ccccc3n2Cc2ccc(C(=O)NO)cc2)C1 [Tubastatin A]
Outline: as §1

[8] = compound: CNC(=O)C1=CC=CC=C1NC2=NC(=NC=C2Cl)NC3=C(C=C(C=C3)N4CCOCC4)OC
Outline: as §1

defactinib = compound: CNC(=O)c1ccc(Nc2ncc(C(F)(F)F)c(NCc3nccnc3N(C)S(C)(=O)=O)n2)cc1 [defactinib]
Outline: as §1

rucaparib = compound: CNCc1ccc(-c2[nH]c3cc(F)cc4c3c2CCNC4=O)cc1 [rucaparib]
Outline: as §1

[9] = compound: CNc1nc(-c2ccc3c(N)n[nH]c3c2)cc(N2C[C@@H](C(=O)NC3CCCCC3)CC[C@H]2C)n1
Outline: as §1

encorafenib = compound: COC(=O)N[C@@H](C)CNc1nccc(-c2cn(C(C)C)nc2-c2cc(Cl)cc(NS(C)(=O)=O)c2F)n1 [encorafenib]
Outline: as §1

[10] = compound: COC(=O)[C@H](CCSC)NC(=O)C1=C(C=C(C=C1)NC[C@H](CS)N)C2=CC=CC=C2
Outline: as §1

Chain of UniProt Q16842 (Q16842 whole entry, looked up): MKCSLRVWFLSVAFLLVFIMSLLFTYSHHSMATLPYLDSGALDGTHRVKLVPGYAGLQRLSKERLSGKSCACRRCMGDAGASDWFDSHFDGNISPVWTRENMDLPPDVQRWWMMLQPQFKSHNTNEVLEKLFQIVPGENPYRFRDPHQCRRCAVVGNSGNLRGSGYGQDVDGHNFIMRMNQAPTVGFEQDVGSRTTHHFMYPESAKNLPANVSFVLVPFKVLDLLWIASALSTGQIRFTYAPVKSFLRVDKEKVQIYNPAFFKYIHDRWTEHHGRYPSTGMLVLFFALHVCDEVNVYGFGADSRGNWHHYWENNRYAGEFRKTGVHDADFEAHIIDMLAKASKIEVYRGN
Chain of UniProt Q01130 (Q01130 whole entry, looked up): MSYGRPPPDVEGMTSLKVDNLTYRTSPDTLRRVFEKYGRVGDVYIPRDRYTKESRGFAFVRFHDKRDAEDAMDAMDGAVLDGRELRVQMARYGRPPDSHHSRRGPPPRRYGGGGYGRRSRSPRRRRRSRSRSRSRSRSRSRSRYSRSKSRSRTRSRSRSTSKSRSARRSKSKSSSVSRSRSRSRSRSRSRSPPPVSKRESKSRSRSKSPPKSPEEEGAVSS
Chain of UniProt O14776 (O14776 whole entry, looked up): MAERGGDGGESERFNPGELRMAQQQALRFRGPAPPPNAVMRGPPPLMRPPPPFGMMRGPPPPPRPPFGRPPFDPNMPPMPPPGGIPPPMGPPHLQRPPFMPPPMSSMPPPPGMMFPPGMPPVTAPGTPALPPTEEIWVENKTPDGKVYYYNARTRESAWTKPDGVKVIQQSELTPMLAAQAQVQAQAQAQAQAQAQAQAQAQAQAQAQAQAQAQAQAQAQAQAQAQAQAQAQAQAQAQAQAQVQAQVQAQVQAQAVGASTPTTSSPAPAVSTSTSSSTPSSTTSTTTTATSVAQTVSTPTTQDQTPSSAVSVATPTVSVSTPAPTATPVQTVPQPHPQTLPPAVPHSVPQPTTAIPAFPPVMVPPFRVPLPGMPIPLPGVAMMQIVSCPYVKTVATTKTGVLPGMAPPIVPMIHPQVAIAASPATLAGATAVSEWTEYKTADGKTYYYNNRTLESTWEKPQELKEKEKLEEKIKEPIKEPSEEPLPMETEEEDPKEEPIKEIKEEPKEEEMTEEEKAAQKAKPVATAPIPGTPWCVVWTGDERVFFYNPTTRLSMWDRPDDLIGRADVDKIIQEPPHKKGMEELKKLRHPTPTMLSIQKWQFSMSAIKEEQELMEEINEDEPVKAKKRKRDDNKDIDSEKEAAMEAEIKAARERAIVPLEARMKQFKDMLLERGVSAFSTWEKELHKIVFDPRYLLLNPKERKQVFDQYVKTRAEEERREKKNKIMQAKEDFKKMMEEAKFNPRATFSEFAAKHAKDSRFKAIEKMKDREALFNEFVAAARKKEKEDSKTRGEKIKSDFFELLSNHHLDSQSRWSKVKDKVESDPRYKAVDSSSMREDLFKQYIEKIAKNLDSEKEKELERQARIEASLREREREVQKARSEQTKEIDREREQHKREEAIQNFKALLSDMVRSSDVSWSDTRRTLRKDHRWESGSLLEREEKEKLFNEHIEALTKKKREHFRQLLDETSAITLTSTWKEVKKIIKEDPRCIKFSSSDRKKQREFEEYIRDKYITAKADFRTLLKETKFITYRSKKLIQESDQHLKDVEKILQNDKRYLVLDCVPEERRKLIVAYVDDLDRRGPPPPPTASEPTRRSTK
Chain of UniProt A6NHR9 (A6NHR9 whole entry, looked up): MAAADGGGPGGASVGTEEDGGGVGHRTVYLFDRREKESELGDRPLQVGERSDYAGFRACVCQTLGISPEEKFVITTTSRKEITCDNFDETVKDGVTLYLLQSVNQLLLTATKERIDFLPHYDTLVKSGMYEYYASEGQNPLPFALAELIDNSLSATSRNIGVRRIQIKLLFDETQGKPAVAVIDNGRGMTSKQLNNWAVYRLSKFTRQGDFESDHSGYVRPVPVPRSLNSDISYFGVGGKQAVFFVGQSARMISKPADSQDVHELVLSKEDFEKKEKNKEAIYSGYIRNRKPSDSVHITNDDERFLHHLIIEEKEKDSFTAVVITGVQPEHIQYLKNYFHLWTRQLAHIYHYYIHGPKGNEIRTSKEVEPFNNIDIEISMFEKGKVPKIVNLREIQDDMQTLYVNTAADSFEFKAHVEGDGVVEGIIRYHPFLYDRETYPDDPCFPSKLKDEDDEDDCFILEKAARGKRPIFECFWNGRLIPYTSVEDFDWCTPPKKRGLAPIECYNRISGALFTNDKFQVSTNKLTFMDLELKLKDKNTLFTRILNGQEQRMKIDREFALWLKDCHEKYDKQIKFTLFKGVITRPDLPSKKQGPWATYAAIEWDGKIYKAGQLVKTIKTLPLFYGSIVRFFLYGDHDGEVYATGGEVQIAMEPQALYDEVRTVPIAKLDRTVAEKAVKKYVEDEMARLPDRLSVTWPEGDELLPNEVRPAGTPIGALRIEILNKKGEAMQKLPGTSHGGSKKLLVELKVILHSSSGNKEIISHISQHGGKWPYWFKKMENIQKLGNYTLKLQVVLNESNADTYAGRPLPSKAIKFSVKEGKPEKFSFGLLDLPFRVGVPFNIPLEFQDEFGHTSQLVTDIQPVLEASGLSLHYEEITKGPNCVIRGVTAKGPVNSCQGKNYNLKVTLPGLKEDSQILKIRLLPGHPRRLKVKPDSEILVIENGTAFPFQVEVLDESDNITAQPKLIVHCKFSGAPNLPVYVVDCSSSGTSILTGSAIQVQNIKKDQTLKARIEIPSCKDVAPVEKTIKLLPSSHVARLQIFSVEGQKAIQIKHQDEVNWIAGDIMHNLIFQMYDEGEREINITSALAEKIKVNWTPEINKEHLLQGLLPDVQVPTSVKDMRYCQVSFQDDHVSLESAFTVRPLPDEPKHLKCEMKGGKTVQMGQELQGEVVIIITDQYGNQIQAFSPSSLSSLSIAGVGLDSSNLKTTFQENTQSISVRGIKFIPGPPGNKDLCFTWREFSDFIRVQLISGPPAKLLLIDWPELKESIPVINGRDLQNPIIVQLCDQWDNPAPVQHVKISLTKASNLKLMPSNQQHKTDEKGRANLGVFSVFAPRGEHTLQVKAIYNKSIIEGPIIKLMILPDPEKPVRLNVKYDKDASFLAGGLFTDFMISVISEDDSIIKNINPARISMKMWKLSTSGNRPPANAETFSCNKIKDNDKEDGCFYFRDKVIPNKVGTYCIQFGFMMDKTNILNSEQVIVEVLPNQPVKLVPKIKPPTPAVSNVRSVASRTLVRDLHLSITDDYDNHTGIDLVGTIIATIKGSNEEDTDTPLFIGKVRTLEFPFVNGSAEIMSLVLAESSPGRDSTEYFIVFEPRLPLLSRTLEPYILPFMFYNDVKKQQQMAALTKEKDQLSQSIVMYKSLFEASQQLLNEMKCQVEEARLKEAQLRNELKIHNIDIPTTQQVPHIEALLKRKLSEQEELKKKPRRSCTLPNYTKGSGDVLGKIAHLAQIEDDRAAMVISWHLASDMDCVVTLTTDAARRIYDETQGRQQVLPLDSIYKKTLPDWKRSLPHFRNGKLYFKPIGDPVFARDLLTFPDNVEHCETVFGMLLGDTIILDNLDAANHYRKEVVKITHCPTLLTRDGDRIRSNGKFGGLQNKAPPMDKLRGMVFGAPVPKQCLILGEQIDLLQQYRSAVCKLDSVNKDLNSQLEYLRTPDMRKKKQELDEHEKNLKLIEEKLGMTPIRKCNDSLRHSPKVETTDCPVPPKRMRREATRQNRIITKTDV

Target | log2 fold change [1] | log2 fold change (volasertib) | log2 fold change [2] | log2 fold change (epoxomicin) | log2 fold change [3] | log2 fold change [4] | log2 fold change [5] | log2 fold change (rosiglitazone) | log2 fold change [6] | log2 fold change [7] | log2 fold change (saracatinib) | log2 fold change (sotrastaurin) | log2 fold change (alvocidib) | log2 fold change (Tubastatin A) | log2 fold change [8] | log2 fold change (defactinib) | log2 fold change (rucaparib) | log2 fold change [9] | log2 fold change (encorafenib) | log2 fold change [10]
TCERG1 (UniProt O14776) | -0.145 | -0.445 (active) | 0.133 | 0.116 | -0.076 | -0.032 | 0.135 | 0.071 | -0.038 | -0.136 | -0.051 | -0.086 | -0.18 | 0.11 | -0.011 | -0.288 | -0.003 | 0.08 | 0.063 | -0.105
ST3GAL2 (UniProt Q16842) | -0.28 | -0.562 (active) | -0.053 | -0.053 | -0.038 | 0.062 | 0.005 | 0.011 | -0.071 | -0.474 (active) | -0.103 | 0.036 | -0.017 | 0.107 | 0.129 | -0.02 | 0.093 | 0.138 | 0.06 | -0.136
SMCHD1 (UniProt A6NHR9) | 0.009 | -0.326 | 0.098 | -0.189 | -0.015 | -0.085 | 0.032 | -0.118 | -0.023 | -0.144 | -0.238 | -0.084 | -0.492 | 0.002 | -0.028 | -0.45 | 0.183 | 0.075 | 0.188 | -0.088
SRSF2 (UniProt Q01130) | 0.087 | 0.134 | -0.027 | -0.069 | 0.047 | 0.022 | -0.082 | -0.024 | 0.045 | 0.054 | -0.008 | 0.089 | 0.218 | -0.034 | -0.1 | 0.052 | 0.078 | -0.001 | -0.013 | 0.076
